We go through five molecules from PubChem BioAssay.

Active and inactive are the calls of the source. Unless noted, how the calls were made is not given here.

Experiment [1] deals with Wnt5a (protein binding on small-molecule microarray). The experiment can be described thus: small molecules binding Wnt5a protein – biophysical, small-molecule microarray, 635/667 nm fluorescence, primary screen (AID 1142).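 Further: fluorescence read at 667 nm with signal to noise per printed feature.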 The following applies: 635 nm fluorescence, higher = more signal.
Experiment [2] in a line: ATP-based viability of Huh7 replicon cells – cell-based, CellTiter-Glo luminescence, basal, 48 h, cytotoxicity control for HCV replication inhibitor project, primary screen (AID 1143).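 Further: Huh7 hepatoma cells carrying a hepatitis C replication reporter with no stimulus; test concentration not given here.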 The note with it: higher = more signal, called active from +8 up or from −8 down. (In antiviral work, replicon cells carry a viral genome segment that copies itself.)
A short description of experiment [3]: Pseudomonas biofilm growth suppression – PAO1 strain, BacTiter-Glo luminescence, LB-PBS, primary screen (AID 1144). The note with it: P. aeruginosa PAO1 biofilm, 12 h, higher = more signal.
Experiment [4] can be described thus: basal CRE-LacZ reporter activity in PC12 – cell-based, unstimulated, primary screen (AID 1145). The note with it: no forskolin, luminescence, 4.5 h, higher = more signal, called active from +8 up or from −8 down.
Experiment [5] in a line: forskolin-driven CRE-LacZ activity in PC12 – cell-based, CRE-LacZ reporter, forskolin-stimulated, primary screen (AID 1146).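 Further: PC12 cells with 6xCRE LacZ reporter stimulated by forskolin 10 µM; beta-galactosidase reporter signal reflecting CREB driven transcription.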 The following applies: luminescence, 4.5 h, higher = more signal, called active from +8 up or from −8 down.
Experiment [6] has as its target Streptavidin (Streptomyces avidinii) (UniProt P22629). Briefly: compounds binding control protein streptavidin – biophysical, small-molecule microarray, 635/667 nm fluorescence, artefact control for SMM compound annotation, primary screen (AID 1147).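 Further: signal reflects streptavidin binding to arrayed compounds as a control protein.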 The note with it: higher = more signal.
The nature of experiment [7]: probe aInhba binding on compound microarray – biochemical, small-molecule microarray, 635/667 nm fluorescence, primary screen (AID 1148).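 Further: score merges 667nm spot fluorescence with signal-to-noise for antibody binding to printed compounds.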 The note with it: higher = more signal.
The target of experiment [8] is Torsin-1A (Homo sapiens) (UniProt O14656). Briefly: TOR1A wild-type binding on microarray – cell lysate, small-molecule microarray, lysate, 635/667 nm, primary screen (AID 1149). The note with it: COS7 hTOR1A-WT lysate, 635 nm fluorescence, higher = more signal.
Experiment [9] shares this target. The experiment can be described thus: torsin A mutant lysate binding on microarrays – cell lysate, small-molecule microarray, COS7 lysate, 635/667 nm fluorescence, primary screen (AID 1150).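 Further: score pools 667 nm emission and signal to noise measuring lysate protein binding.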 The note with it: COS7 hTOR1A mutant lysate, 635 nm fluorescence, higher = more signal.
The test system of experiment [10] is Sonic hedgehog protein (Shh). The experiment can be described thus: Sonic hedgehog microarray binding compounds – biochemical, small-molecule microarray, 635/667 nm fluorescence, primary screen (AID 1151).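 Further: Shh protein binding to compounds spotted on small-molecule microarray slides; score combines spot fluorescence intensity with signal-to-noise across triplicate slides.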 The following applies: 635 nm fluorescence, higher = more signal.
Experiment [11] in a line: optical density shifts of acrAB sulA E. coli – strain DRC41, OD650, 48 h, E. coli filamentation inducer project, primary screen (AID 1152).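 Further: E. coli MC1000 strain DRC41 lacking acrAB efflux pump and sulA.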 The note with it: higher = more signal, called active from +8 up or from −8 down.
Experiment [12] in a line: probe aLefty1 binding on compound microarray – biochemical, small-molecule microarray, 635/667 nm fluorescence, primary screen (AID 1153).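 Further: score merges spot fluorescence with signal-to-noise ratio from the scanned slide images.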 The following applies: higher = more signal.
Experiment [13] can be described thus: plasmodial surface anion channel blockers, osmotic lysis – cell-based, P. falciparum Indochina, OD700, 1 h, primary screen (AID 1154). The following applies: P. falciparum Indochina infected RBC osmotic lysis, higher = more signal, called active from +8 up or from −8 down.
The nature of experiment [14]: plasmodial surface anion channel blockers, osmotic lysis – cell-based, P. falciparum Indochina, OD700, 2 h, primary screen (AID 1155).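 Further: lysis reports solute entry through the parasite surface anion channel PSAC.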 The following applies: P. falciparum Indochina infected erythrocytes, higher = more signal, called active from +8 up or from −8 down.
Experiment [15] in a line: changes in parasitized red cell lysis, either direction – P. falciparum Indochina, OD700, 3 h, PSAC antagonist project, primary screen (AID 1156). The following applies: P. falciparum-infected erythrocytes, osmotic lysis, higher = more signal, called active from +8 up or from −8 down.
A short description of experiment [16]: plasmodial surface anion channel blockers, osmotic lysis – cell-based, P. falciparum Indochina, OD700, 18 h, primary screen (AID 1157). The following applies: P. falciparum Indochina infected erythrocytes, osmotic lysis OD700, 18 h; higher = more signal, called active from +8 up or from −8 down.
The nature of experiment [17]: S6 kinase pathway phospho-S6 level changes – cell-based, A549, cytoblot, luminescence, serum-stimulated, primary screen (AID 1158).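 Further: serum-stimulated A549 lung adenocarcinoma cells; signal is phosphorylated S6 detected by cytoblot immunostaining with HRP secondary.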 The note with it: 5 h, higher = more signal.
Experiment [18] deals with NADPH oxidase 2 (Homo sapiens) (UniProt P04839). Briefly: compounds shifting NOX2 Amplex Red fluorescence – cell-based, HEK293-NOX2, PMA-stimulated, NOX inhibitor project, primary screen (AID 1159). Further: test concentration not given here. The note with it: 45 min, higher = more signal, called active from +8 up or from −8 down.
Experiment [19] addresses NADPH oxidase 4 (Homo sapiens) (UniProt Q9NPH5). The experiment can be described thus: compounds shifting NOX4 Amplex Red fluorescence – cell-based, HEK293-NOX4, tetracycline-induced, NOX inhibitor project, primary screen (AID 1160). The note with it: HEK293-NOX4, Amplex Red H2O2 fluorescence, 45 min; higher = more signal, called active from +8 up or from −8 down.
The target in experiment [20] is NADPH oxidase 5 (Homo sapiens) (UniProt Q96PH1). Briefly: compounds shifting NOX5 Amplex Red fluorescence – cell-based, HEK293-NOX5, NOX inhibitor project, primary screen (AID 1161). The following applies: HEK293-NOX5, ionomycin, 45 min, higher = more signal.
Chain of NADPH oxidase 5 (Homo sapiens) (Q96PH1 whole entry, looked up): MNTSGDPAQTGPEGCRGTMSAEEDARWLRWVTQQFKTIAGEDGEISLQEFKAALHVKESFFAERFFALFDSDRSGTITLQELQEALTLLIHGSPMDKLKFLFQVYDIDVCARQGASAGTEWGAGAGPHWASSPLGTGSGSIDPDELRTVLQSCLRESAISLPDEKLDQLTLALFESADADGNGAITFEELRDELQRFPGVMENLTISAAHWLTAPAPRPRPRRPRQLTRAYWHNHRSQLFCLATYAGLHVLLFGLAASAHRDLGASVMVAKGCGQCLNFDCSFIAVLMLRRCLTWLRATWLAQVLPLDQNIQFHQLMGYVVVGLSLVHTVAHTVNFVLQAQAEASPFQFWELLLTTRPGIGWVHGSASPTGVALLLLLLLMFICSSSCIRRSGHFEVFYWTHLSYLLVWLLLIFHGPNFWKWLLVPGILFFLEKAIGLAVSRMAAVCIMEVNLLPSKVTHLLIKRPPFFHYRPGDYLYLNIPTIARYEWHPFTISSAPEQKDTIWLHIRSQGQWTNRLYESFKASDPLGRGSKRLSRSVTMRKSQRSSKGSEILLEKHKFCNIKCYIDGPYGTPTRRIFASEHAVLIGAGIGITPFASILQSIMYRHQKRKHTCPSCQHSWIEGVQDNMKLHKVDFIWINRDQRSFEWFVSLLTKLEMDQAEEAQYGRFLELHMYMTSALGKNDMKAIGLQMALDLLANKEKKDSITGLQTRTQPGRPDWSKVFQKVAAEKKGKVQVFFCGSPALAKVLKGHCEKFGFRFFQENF

Chain of Torsin-1A (Homo sapiens) (O14656 whole entry, looked up): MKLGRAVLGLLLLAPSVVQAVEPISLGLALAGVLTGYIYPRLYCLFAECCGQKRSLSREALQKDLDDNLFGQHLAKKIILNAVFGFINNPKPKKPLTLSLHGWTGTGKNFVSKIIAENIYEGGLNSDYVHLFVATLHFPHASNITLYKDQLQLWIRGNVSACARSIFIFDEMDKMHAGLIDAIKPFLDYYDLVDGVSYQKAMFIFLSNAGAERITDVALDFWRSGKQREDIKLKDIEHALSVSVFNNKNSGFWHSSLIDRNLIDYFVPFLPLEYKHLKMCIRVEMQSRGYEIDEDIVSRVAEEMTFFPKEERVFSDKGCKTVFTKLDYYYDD
Chain of Streptavidin (Streptomyces avidinii) (P22629 whole entry, looked up): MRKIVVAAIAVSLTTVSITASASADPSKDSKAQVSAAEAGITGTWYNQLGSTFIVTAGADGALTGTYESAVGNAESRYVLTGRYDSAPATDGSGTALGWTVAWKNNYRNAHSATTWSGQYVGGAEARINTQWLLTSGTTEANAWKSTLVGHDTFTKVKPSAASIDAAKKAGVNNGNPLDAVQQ
Chain of NADPH oxidase 4 (Homo sapiens) (Q9NPH5 whole entry, looked up): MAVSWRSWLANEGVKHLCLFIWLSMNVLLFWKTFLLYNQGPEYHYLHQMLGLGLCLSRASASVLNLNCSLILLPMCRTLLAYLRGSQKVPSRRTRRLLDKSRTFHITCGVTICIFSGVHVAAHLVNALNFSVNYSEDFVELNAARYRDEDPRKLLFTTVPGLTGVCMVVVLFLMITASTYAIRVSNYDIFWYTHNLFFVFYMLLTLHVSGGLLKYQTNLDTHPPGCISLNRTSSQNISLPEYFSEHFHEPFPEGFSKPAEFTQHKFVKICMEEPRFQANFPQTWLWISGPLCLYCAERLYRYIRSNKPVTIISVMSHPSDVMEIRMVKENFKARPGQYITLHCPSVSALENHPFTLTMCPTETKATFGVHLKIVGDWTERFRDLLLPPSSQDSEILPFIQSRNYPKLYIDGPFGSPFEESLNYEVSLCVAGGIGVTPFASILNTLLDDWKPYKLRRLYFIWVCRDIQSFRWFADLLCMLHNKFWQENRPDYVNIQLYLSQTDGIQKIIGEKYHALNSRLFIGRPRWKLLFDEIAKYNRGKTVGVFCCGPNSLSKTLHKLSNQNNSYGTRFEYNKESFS
Chain of NADPH oxidase 2 (Homo sapiens) (P04839 whole entry, looked up): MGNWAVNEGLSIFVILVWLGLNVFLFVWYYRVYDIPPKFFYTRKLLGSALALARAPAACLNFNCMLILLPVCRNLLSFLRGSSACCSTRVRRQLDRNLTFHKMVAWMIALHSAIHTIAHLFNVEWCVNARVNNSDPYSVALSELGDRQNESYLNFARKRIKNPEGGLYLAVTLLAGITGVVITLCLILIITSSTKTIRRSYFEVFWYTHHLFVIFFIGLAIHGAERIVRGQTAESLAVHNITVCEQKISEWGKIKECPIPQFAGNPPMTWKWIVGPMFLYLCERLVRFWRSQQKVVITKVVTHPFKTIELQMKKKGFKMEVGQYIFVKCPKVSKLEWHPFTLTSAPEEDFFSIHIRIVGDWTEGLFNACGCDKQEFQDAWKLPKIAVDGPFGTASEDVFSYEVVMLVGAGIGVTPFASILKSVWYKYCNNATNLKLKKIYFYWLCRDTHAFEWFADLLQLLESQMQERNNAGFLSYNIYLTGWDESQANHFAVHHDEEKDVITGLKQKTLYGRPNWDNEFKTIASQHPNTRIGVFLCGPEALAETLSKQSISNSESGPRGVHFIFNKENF

Turning to `C[C@@H](c1ccccc1)N1C(=O)[C@H]2[C@H]3[C@H](O)[C@H](O)CC(=NNC(=O)OCc4ccccc4)[C@@H]3CC[C@H]2C1=O`, the composite z-score was 0.15 in [1]; -0.31 in experiment [6]; -0.335 in experiment [7]; 3.35 with Torsin-1A (Homo sapiens) [8]; 3.49 with Torsin-1A (Homo sapiens) [9]; 2 in [10]. In addition, the composite z-score in experiment [12] is -0.0294. For the same molecule, the z-score in experiment [2] was 0.231 (inactive); in experiment [3], -0.479 (inactive); in experiment [4] it was -0.38 (inactive); in experiment [5] it was 0.0869 (inactive); in [11], 0.362 (inactive); in experiment [13], 0.0012 (inactive). Moreover, the z-score in [14] was 0.461 (inactive); in experiment [15], -0.694 (inactive); in [16], 0.329 (inactive); in experiment [17], -0.136; in [18], -0.065 (inactive); in [19], 1.07 (inactive). Moreover, in experiment [20], the z-score is -0.0584.
`COC(=O)CC=C1c2ccccc2[C@H](OC)[C@H]1C`: the composite z-score in experiment [1] is 0.0034; in experiment [6], -0.0324; in [7], 0.0275; with Torsin-1A (Homo sapiens) [8], 0.399; with Torsin-1A (Homo sapiens) [9], -0.127; in experiment [10], 0.103. The composite z-score in experiment [12] is -0.326. Also, the z-score in experiment [2] was 0.553 (inactive); in experiment [3] it was 0.624 (inactive); in experiment [4], 0.478 (inactive); in experiment [5] it was 0.345 (inactive); in experiment [11] it was 0.101 (inactive); in experiment [13], 0.0311 (inactive). Further, the z-score in experiment [14] was 0.269 (inactive); in experiment [15] it was -0.0239 (inactive); in experiment [16] it was -0.0463 (inactive); in experiment [17] it was -0.882; in experiment [18], 0.457 (inactive); in experiment [19], 0.644 (inactive). In [20], the z-score came out at 0.199.
As for `CC(=O)OC[C@H]1O[C@@H](ON=C(C)CCN2CCCCc3nc(C)c(C)cc32)[C@H](OC(C)=O)[C@@H](OC(C)=O)[C@@H]1OC(C)=O`, the composite z-score in [1] is 0.752; in [6], -0.452; in experiment [7] it was 0.144; with Torsin-1A (Homo sapiens) [8], 0.987; with Torsin-1A (Homo sapiens) [9], 1.12; in experiment [10], 1.64. The composite z-score in experiment [12] is -0.0601. The z-score in experiment [2] is -2.39 (inactive); in experiment [3] it was 0.0375 (inactive); in experiment [4], 2.32 (inactive); in [5], -0.494 (inactive); in experiment [11], -0.998 (inactive); in [13], -0.323 (inactive). For the same molecule, the z-score in [14] was -0.558 (inactive); in experiment [15], 1.16 (inactive); in experiment [16], -1.5 (inactive); in [17] it was 0.314; in experiment [18], -1.31 (inactive); in experiment [19], -1.24 (inactive). Also, the z-score in experiment [20] is -2.54.
In the case of `C[C@@H]1CC[C@H]2C(=O)N3[C@@H](CC[C@@H](C)[C@@H]3c3ccc(Br)cc3)C(=O)N2[C@H]1c1ccc(Br)cc1`, the composite z-score in [1] is 0.113; in experiment [6] it was 0.146; in [7], -0.0719; with Torsin-1A (Homo sapiens) [8], 1.05; with Torsin-1A (Homo sapiens) [9] it was 0.626; in experiment [10] it was 0.233. Moreover, the composite z-score in experiment [12] is -0.0099. The z-score is -1.1 (inactive) in experiment [2]; 1.21 (inactive) in experiment [3]; 0.198 (inactive) in experiment [4]; 0.929 (inactive) in experiment [5]; -1.09 (inactive) in experiment [11]; 4.4 (inactive) in experiment [13]. For the same molecule, the z-score in experiment [14] is 1.07 (inactive); in experiment [15], 0.121 (inactive); in [16], 0.689 (inactive); in [17], 0.448; in [18] it was 1.79 (inactive); in experiment [19], -1.8 (inactive). Further, the z-score in [20] was determined as 0.819.
Regarding `COC(=O)[C@@H]1CC[C@H](C)[C@@H](c2ccc(Br)cc2)N1C(=O)C(F)(F)F`, the composite z-score in [1] is -0.237; in experiment [6], -0.307; in experiment [7], -0.0944; in the experiment with Torsin-1A (Homo sapiens) [8], -0.179; with Torsin-1A (Homo sapiens) [9], -0.835; in [10] it was -0.14. Also, the composite z-score in experiment [12] is -0.103. The z-score was -0.322 (inactive) in experiment [2]; -0.69 (inactive) in experiment [3]; 0.565 (inactive) in [4]; -0.344 (inactive) in [5]; -0.643 (inactive) in experiment [11]; 1.08 (inactive) in [13]. Moreover, the z-score in experiment [14] was -0.0008 (inactive); in experiment [15] it was 0.266 (inactive); in experiment [16] it was 0.2 (inactive); in [17], -0.56; in experiment [18], 0.301 (inactive); in experiment [19], 0.467 (inactive). For the same molecule, the z-score in [20] was 0.18.
